Screening data (PubChem BioAssay)
ALDH1A1 block: qHTS Assay for Inhibitors of Aldehyde Dehydrogenase 1 (ALDH1A1); 220,000 tested, 7.3% active; Purified ALDH1A1, NADH fluorescence, propionaldehyde substrate; Aldehyde dehydrogenase 1A1 (Homo sapiens), P00352; Potency, µM (titrated, usually from 75.3 µM), usual class: inhibitors
HTT ATP protect: qHTS Multiplex Assay to Identify Dual Action Probes in a Cell Model of Huntington: Cytoprotection (ATP); PC12 HTT-Q103 induced, cytoprotection, ATP luminescence, 40 h; AID 1471, 2008; 230,000 tested, 0.14% active; Potency, µM (top dose mostly 56.4 µM), usual class: activators; active = well fitted curve in the direction sought with a large enough effect; inconclusive = small, poorly fitted or top-dose-only effect, or another doubt; inactive = no such curve, though single readings can be large; an effect the other way counts as inactive or inconclusive; also: nearly all actives have a fitted effect of over 45% in size
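ATP quantification (ATPlite) reports survival of PC12 cells in which tebufenozide, 100 nM final, switches on Htt exon 1 with 103 glutamines linked to GFP; compounds are titrated.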
HPGD inh: qHTS Assay for Inhibitors of HPGD (15-Hydroxyprostaglandin Dehydrogenase); 15-hydroxyprostaglandin dehydrogenase [NAD(+)] (Homo sapiens), P15428; purified HPGD, NADH fluorescence kinetic, PGE2 substrate; Potency, µM, actives largely listed as inhibitors; 150,000 tested, 4.3% active
Target sequence (P15428 whole entry, looked up): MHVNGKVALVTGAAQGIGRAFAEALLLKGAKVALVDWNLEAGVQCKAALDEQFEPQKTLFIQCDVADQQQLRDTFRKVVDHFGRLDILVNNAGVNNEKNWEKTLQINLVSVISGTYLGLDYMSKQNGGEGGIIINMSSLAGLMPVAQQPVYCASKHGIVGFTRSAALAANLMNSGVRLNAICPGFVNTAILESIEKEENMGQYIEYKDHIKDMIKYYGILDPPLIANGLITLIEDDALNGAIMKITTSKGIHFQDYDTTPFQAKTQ
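NADH formation kinetics: reaction with 30 uM PGE2 and 1 mM NAD+ (final), 20 nM enzyme, Tris-HCl pH 8 with Tween 20, after 15 min compound preincubation at room temperature. Fluorescence change, last versus first of five reads.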
HTT aggregate: qHTS Multiplex Assay to Identify Dual Action Probes in a Cell Model of Huntington: Aggregate Formation (GFP) | PC12 HttQ103-GFP aggregates, Acumen cytometry, 40 h | Potency, µM (titrated, usually from 46.1 µM), actives largely listed as inhibitors | 220,000 tested, 1.1% active; active = well fitted curve in the direction sought with a large enough effect; inconclusive = small, poorly fitted or top-dose-only effect, or another doubt; inactive = no such curve, though single readings can be large; an effect the other way counts as inactive or inconclusive; also: nearly all actives have a fitted effect of over 60% in size
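Using laser scanning cytometry, GFP-positive aggregates were counted after lysis of PC12 cells induced with 100 nM tebufenozide to express HTT exon 1 Q103–GFP. Compounds were tested in titration.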
GoLoco inh red: qHTS Assay for Inhibitors of RGS12 GoLoco Motif Activity (Red Fluorophore); Guanine nucleotide-binding protein G(i) subunit alpha-1 (Homo sapiens), P63096; Gai1:RGS12 GoLoco peptide FP, rhodamine, 10 min; Potency, µM (titrated, usually from 61.6 µM), hits mostly inhibitors; 230,000 tested, 0.44% active; active = well fitted inhibition curve with a large enough effect, not every such curve was filed as active; inactive = no such curve, though single readings can be large or run the other way; also: nearly all actives have a fitted effect of over 30% in size
Target sequence (P63096 whole entry, looked up): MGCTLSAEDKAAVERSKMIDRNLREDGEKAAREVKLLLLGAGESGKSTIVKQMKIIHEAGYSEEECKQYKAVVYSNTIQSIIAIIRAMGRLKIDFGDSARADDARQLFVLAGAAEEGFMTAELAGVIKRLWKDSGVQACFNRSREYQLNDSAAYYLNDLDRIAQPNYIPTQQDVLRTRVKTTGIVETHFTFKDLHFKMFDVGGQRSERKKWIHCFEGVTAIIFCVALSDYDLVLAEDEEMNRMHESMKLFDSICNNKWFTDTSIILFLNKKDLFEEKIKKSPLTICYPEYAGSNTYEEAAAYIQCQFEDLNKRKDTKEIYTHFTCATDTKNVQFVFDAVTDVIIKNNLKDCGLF
PNC assembly inh: High Content Assay for Compounds that inhibit the Assembly of the Perinucleolar Compartment; PC3M PTB-GFP, PNC prevalence imaging, 16 h; hits give low values; activity change (PNC), negative = inhibition, % at 10 µM; 140,000 tested, 3.1% active;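 active = readout at or below -70, meaning at least 70% loss of cells showing the perinucleolar compartment, a nuclear body marking cancer cells; inconclusive = readout between -30 and a set limit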
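PC3M cells stably expressing PTB-GFP, 750–1000 cells/well, treated 16 h at 37 °C with compound (23 nl of library stock), in duplicate. After paraformaldehyde fixation and Hoechst stain, imaged at 20x; PNC prevalence scored by image analysis.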
Each line names hits and unclear results; the compound was inactive in the other large screens. The list is not random: actives were taken first. Their share in the collection is about 11%. Unless noted, calls follow the shape of the dose curve; as a rule, active = well fitted inhibition curve with a large enough effect (not every such curve was filed as active); inconclusive = small, poorly fitted or top-dose-only effect, or another doubt; inactive = no such curve, though single readings can be large or run the other way.

CC(C)(C)[C@H]1C=C(C(=O)NC2CC2)O[C@@H](OCCCCO)C1	none (no result: HPGD inh, PNC assembly inh)
CCOC(=O)C1(CCCc2ccccc2)CCN(C(=O)c2ccoc2)CC1	ALDH1A1 block 4µM (no result: HPGD inh, PNC assembly inh)
O=C1NN=C(CSc2n[nH]c(=S)s2)CS1	ALDH1A1 block 3.5µM, HTT ATP protect inconclusive, HTT aggregate inconclusive (no result: HPGD inh, PNC assembly inh)
CCCCN(Cc1ccccc1)S(=O)(=O)c1ccc2[nH]c(=O)oc2c1	ALDH1A1 block 5µM
CCC(C)(C(=O)NC1CCCCC1)N(C(=O)CC1NC(=O)NC1=O)c1c(C)n(C)n(-c2ccccc2)c1=O (stereo not drawn)	none (no result: HPGD inh, PNC assembly inh)
CCOCCCNC(=O)C(c1ccc(OC)cc1)N(Cc1ccc2c(c1)OCO2)C(=O)c1ccccc1O (stereo not drawn)	ALDH1A1 block 2µM (no result: HPGD inh, PNC assembly inh)
O=C(O)[C@H]1CC=CC[C@@H]1C(=O)Nc1cccc(O)c1	none (no result: HTT aggregate, PNC assembly inh)
CCn1cc(C(=O)OC)c(=O)c2ccc(C)nc21	none (no result: HPGD inh, PNC assembly inh)
CCN(CC)C(=O)Oc1ccc2c(=O)c(-c3ccc(OC)cc3)coc2c1	ALDH1A1 block inconclusive
O=C(c1ccc(Cl)cc1)N1CCCCC(Cl)C1=O (stereo not drawn)	ALDH1A1 block inconclusive (no result: HPGD inh, PNC assembly inh)
Cc1cc(C)nc(NS(=O)(=O)c2ccc(Br)s2)c1	ALDH1A1 block 25.1µM, HPGD inh inconclusive, HTT aggregate inconclusive, PNC assembly inh inconclusive
Cc1ccc(S(=O)(=O)N[C@H]2COC(=O)C/C=C\[C@H](C)[C@@H](NS(=O)(=O)c3ccc(C)cc3)COC(=O)C/C=C\[C@@H]2C)cc1	ALDH1A1 block inconclusive (no result: HPGD inh, HTT aggregate, GoLoco inh red, PNC assembly inh)
Cn1c(=O)c2c(nc(N3CCCCC3)n2CCSc2nc3ccccc3s2)n(C)c1=O	ALDH1A1 block 28µM
C[C@@H](O)CCC[C@H](O)/C=C/[C@@H]1[C@@H](C/C=C\CCCC(=O)O)[C@@H](O)C[C@H]1O	none (no result: HTT aggregate, PNC assembly inh)
N#C/C(=C\Nc1ccccc1SC(F)(F)F)c1nc(-c2ccc(Cl)cc2)cs1	none
CC(C)=CCOc1ccc(/C=C/C(=O)c2ccc(OCC=C(C)C)cc2OCC(=O)O)cc1	HTT ATP protect inconclusive, HPGD inh 11µM (no result: PNC assembly inh)
CCOc1ccc2nc(SCC(=O)NCc3ccco3)sc2c1	HPGD inh 22.4µM, PNC assembly inh inconclusive
Cc1nc2nc(-c3ccccc3)cc(=O)n2[nH]1	PNC assembly inh inconclusive
COCCOC(=O)C1=C(C)Nc2cc(=O)[nH]c(=O)n2C1c1cccc([N+](=O)[O-])c1 (stereo not drawn)	ALDH1A1 block inconclusive, PNC assembly inh -109 (no result: HTT ATP protect)
Cc1ccc(NC(=O)c2cc(=O)c3ccccc3o2)cc1S(=O)(=O)N1CCOCC1	none (no result: ALDH1A1 block, HPGD inh, PNC assembly inh)
O=C1CSc2nc3ccccc3n21	ALDH1A1 block inconclusive, HPGD inh inconclusive
OC(COc1ccc2cc(Br)ccc2c1)CN1CCCC1 (stereo not drawn)	none
CCOC(=O)c1c(NC(=O)CSc2nnc(-c3ccco3)o2)sc(C)c1C	ALDH1A1 block 8.91µM
O=C(NCCc1ccccc1)/C(=C/c1ccco1)c1ccccc1	ALDH1A1 block 22µM
COc1ccccc1-n1c(N)c(C(N)=O)sc1=S	ALDH1A1 block 28µM, HPGD inh 28µM
CC1(C(=O)CSc2n[nH]c(-c3ccccc3Cl)n2)CCC(=O)O1 (stereo not drawn)	ALDH1A1 block inconclusive
CCN(CC)C(=O)NC1CC2CCCC(C1)N2Cc1ccccc1 (stereo not drawn)	PNC assembly inh -92
CC(=O)c1ccc(O)c(CN(C2CCCCC2)C2CCCCC2)c1O	none (no result: HTT aggregate, PNC assembly inh)
COc1ccc(-n2c(C)cc(-c3csc(NC(=O)c4ccc(S(=O)(=O)N(C)C)cc4)n3)c2C)cc1	ALDH1A1 block 2.24µM
C#CCn1cc(/C=N/Nc2nc3ccccc3[nH]2)c2ccccc21	ALDH1A1 block inconclusive, HPGD inh inconclusive
Cc1ccc(S(=O)(=O)Nc2nc3ccccc3nc2N2CCN(c3ccccc3F)CC2)cc1	HTT aggregate inconclusive
C/C(CC(=O)Nc1ccc([N+](=O)[O-])cc1)=N/NC(=O)C1C2CCCCC21 (stereo not drawn)	none (no result: ALDH1A1 block, HPGD inh, PNC assembly inh)
CC(C)OC(=O)NC(C)(C)COC(=O)Nc1cccc(Cl)c1	none
CC/C(=N/Nc1cccc(Cl)c1)c1cnnc(SC)n1	none (no result: HTT ATP protect)
O=c1[nH]c2ccc(S(=O)(=O)N3CCC(Cc4ccccc4)CC3)cc2o1	none (no result: HPGD inh, GoLoco inh red)
Cc1ccc(CN=Cc2[nH]c3ccc(Br)c(Cl)c3c2O)cc1	ALDH1A1 block 0.4µM, HPGD inh 28µM
O=[N+]([O-])c1ccc(Oc2ccc(F)cc2)c2ccncc12	HTT aggregate 10µM
CCOC(=O)c1c(NC(=O)CSc2nnc(-c3ccco3)o2)sc(C(C)=O)c1C	HPGD inh 15.8µM
O=C1C2C3C=CC(CO)(O3)C2C(=O)N1c1ccc(-c2ccccc2)cc1 (stereo not drawn)	ALDH1A1 block 0.126µM, HPGD inh 1.41µM, PNC assembly inh inconclusive
Cc1ccc(C[C@H](Cc2nc3ccccc3[nH]2)c2nc3ccccc3[nH]2)cc1	none (no result: ALDH1A1 block, HPGD inh, HTT aggregate, GoLoco inh red, PNC assembly inh)
C=CCNC(=O)c1sc(-c2ccccc2)nc1C	none (no result: HPGD inh, PNC assembly inh)
FC(F)(F)c1ccccc1-c1ccc2ncnc(NCc3cccnc3)c2c1	none (no result: HPGD inh, HTT aggregate, PNC assembly inh)
Clc1ccc2nc(SCc3nnc(-c4ccccc4)o3)[nH]c2c1	ALDH1A1 block 11µM, HPGD inh 18µM
CC(=O)c1c(C)[nH]c(C(=O)OCc2ccccc2)c1C	none
COCCCNC(=O)c1cc(S(=O)(=O)N2CCOCC2)ccc1SCc1cccc(OC)c1OC	none (no result: HPGD inh, PNC assembly inh)
COc1ccc(-c2noc(CCC(=O)Nc3cc(Cl)c(OC)cc3OC)n2)cc1	ALDH1A1 block inconclusive
CC(C)c1ccc(NC(=S)NCCc2c[nH]c3ccccc23)cc1	ALDH1A1 block inconclusive, HTT aggregate inconclusive (no result: HTT ATP protect)
O=C1C2C3C=CC(C4CC34)C2C(=O)N1/N=C/c1c[nH]c2ccccc12 (stereo not drawn)	none (no result: HPGD inh, PNC assembly inh)
CC(C)N1CCC(=NNc2ccc(S(=O)(=O)N3CCOCC3)cc2[N+](=O)[O-])CC1	ALDH1A1 block 28µM
Cc1cc(-c2nc(C)c(C(=O)NN)s2)no1	ALDH1A1 block 10µM (no result: HPGD inh, PNC assembly inh)
